High-throughput results (PubChem BioAssay)
The list is not random: actives were taken first. Their share in the collection is about 15%.
HCMV inh = qHTS Assay for inhibitors of the human cytomegalovirus (HCMV) | HFF cells, HCMV-luciferase reporter, 72 h; stronger effect = lower value | activity change, negative = inhibition, % at 57.5 µM | actives 4.5% (n = 410,000); in the data active = activity change below about -60%; inconclusive = no clear call, values can overlap the other calls; inactive = above about -39%; note: % is set by controls: 0 for no effect and ±100 for the full control effect
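Screen run at 2 compound doses on HFFs infected with reporter HCMV, MOI 1 PFU/cell. Luciferase activity from cell lysates at 72 h post infection gave inhibition relative to buffer-only and Salinomycin wells.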
HCV inhibitor = qHTS Assay for Inhibitors of Hepatitis C Virus (HCV). Huh7.5.1 HCVcc-Cre infection, luciferase reporter, 44 h. Potency, µM (doses to about 41.8 µM), for inactives: top-dose activity change, negative = inhibition, hits mostly inhibitors. actives 3.4% (n = 340,000). AID 651820, 2012; note: potency is the fitted concentration of half-maximal effect; % is set by controls: 0 for no effect and ±100 for the full control effect
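1,000 cells/well; 4 h culture; + compound; + HCVcc-Cre (~0.5 moi); 44 h; luciferase substrate, RT 15 min; read 15 sec.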
SARS PLpro yeast = qHTS of Yeast-based Assay for SARS-CoV PLP; S. cerevisiae expressing SARS-CoV PLpro, growth rescue; Potency, µM (titrated, usually from 32.9 µM), for inactives: at the highest dose activity, positive = growth rescue, hits mostly activators; actives 0.19% (n = 330,000); calls by dose curve; note: potency is the fitted concentration of half-maximal effect; 0% is about no effect; nearly all actives have a fitted effect of over 55% in size
Sm TGR inh = qHTS Assay for the Inhibitors of Schistosoma Mansoni Peroxiredoxins. Schistosoma mansoni thioredoxin glutathione reductase (TGR), Q962Y6. purified TGR, DTNB reduction, TNB absorbance 405 nm. Potency, µM (highest dose often 114 µM), without a hit: top-dose activity change, negative = inhibition, actives largely listed as inhibitors. actives 3% (n = 360,000); note: potency is the fitted concentration of half-maximal effect; % is set by controls: 0 for no effect and ±100 for the full control effect; nearly all actives have a fitted effect of over 60% in size
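TGR 20 nM + NADPH 100 uM (dispensed conc.), cpd preinc 15 min RT; start with NADPH (500 uM addition) then DTNB (15 mM addition). Kinetic TNB absorbance, 405 nm filter. Four-parameter Hill fit across titration.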
Pf growth 48h = Primary qHTS for delayed death inhibitors of the malarial parasite plastid, 48 hour incubation; P. falciparum luciferase growth in erythrocytes, 48 h; actives 5.9% (n = 310,000); AID 504832, 2011; Potency, µM (titrated, usually from 28.7 µM), for the others: at the top dose activity change, negative = inhibition, actives largely listed as inhibitors; note: potency is the fitted concentration of half-maximal effect; % is set by controls: 0 for no effect and ±100 for the full control effect
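Cell-based growth assay: transgenic P. falciparum expressing firefly luciferase, cultured in red cells within RPMI 1640 containing 0.5% w/v Albumax, 24 mM bicarbonate and gentamycin. A drop in luciferase activity indicates inhibition.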
Pf growth 96h = Primary qHTS for delayed death inhibitors of the malarial parasite plastid, 96 hour incubation. P. falciparum luciferase reporter growth, 96 h. Potency, µM (titrated, usually from 28.7 µM), without a hit: at the highest dose activity change, negative = inhibition, most hits filed as inhibitors. actives 6.9% (n = 320,000). AID 504834, 2011; note: potency is the fitted concentration of half-maximal effect; % is set by controls: 0 for no effect and ±100 for the full control effect
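Infected RBCs, 2% Hct / 0.05% parasitemia final; luciferase-reporter P. falciparum; cpd 96 h, 37 C, 5% CO2; luciferase detection reagent; luminescence.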
* marks the source's active call; other numbers are inactive results; ? = inconclusive; · = no result given; [ ] = remark or other dose. Unless noted, calls come from the whole dose curve; as a rule, active = well fitted curve in the direction sought with a large enough effect; inconclusive = small, poorly fitted or top-dose-only effect, or another doubt; inactive = no such curve, though single readings can be large; an effect the other way counts as inactive or inconclusive.

SMILES	HCMV inh	HCV inhibitor	SARS PLpro yeast	Sm TGR inh	Pf growth 48h	Pf growth 96h
CCn1c(=O)n(CC)c2cc(N3CCCC3)c(NC(=O)c3cccc(Cl)c3)cc21	-21	6.3µM*	-9%	-26%	?	12µM*
COCCCn1c(-c2ccc(OC)cc2)nc2c1c(=O)[nH]c(=O)n2Cc1ccccc1	-8	?	6%	-5%	?	14%
Nc1[nH]n2c(=O)cc(-c3ccccc3)nc2c1N=Nc1ccc(S(N)(=O)=O)cc1	-9	1%	0%	3%	14%	1%
Cc1ccc2nc(-c3ccccn3)cc(C(=O)Nc3ccc(S(=O)(=O)N4CCOCC4)cc3)c2c1	0	?	15%	0%	13µM*	20%
O=C(O)c1[nH]c2ccccc2c1-c1ccccc1	-10	37%	6%	-1%	·	10%
COc1cccc(C(=O)NC2CCCC2)c1	-6	2%	0%	·	14%	4.7µM*
O=C(CCNC(=O)c1ccccc1Cl)NCCC1=CCCCC1	-17	1%	2%	-2%	?	14%
CSc1ccccc1NC(=O)CN(c1cc(C)cc(C)c1)S(C)(=O)=O	28	-6%	6%	0%	-10%	·
COc1ccccc1N1CCN(Cc2cc(COC(C)C)c3cccnc3c2O)CC1	-85*	·	·	?	·	·
N#CC(C#N)=C1NC2(CCCCC2)Cc2ccccc21	-8	-15%	-2%	1%	-16%	-4%
Cc1[nH]c2ccccc2c1/C=N/NC(=O)CNC(=O)c1ccc2c(c1)OCCO2	12	-16%	-1%	9%	13%	16%
COc1ccc(CN(CC(=O)NCC2CCCO2)C(=O)CCC(=O)Nc2nccs2)cc1 (centres undefined)	21	6%	-1%	-2%	0%	19%
CCc1ccc(Nc2nnc(SCC(=O)N(C)C3CCS(=O)(=O)C3)s2)cc1 (centres undefined)	11	-2%	-1%	0%	9.3µM*	?
CC(C)NC(=O)C1(C)CSCC(=O)N1CCCN1CCOCC1 (centres undefined)	20	·	·	·	·	·
Cc1cc2ncn(-c3ncnc4sc5c(c34)CCCC5)c2cc1C	-34	13%	-3%	3%	8%	·
COc1ccc(NC(=O)c2cc3c([nH]c4ccccc43)c(C)n2)cc1	-8	?	2%	1%	?	9.3µM*
O=C(COC(=O)C1CC2CCCC(C1)C2=O)NNC(=O)c1ccccc1F (centres undefined)	7	22%	-2%	-1%	-11%	40%
Cc1ccc(CNC(=O)CN2C(=O)C3(SCC(=O)N3c3cc(C)cc(C)c3)c3ccccc32)cc1 (centres undefined)	?	·	·	0%	·	·
O=S(=O)(Nc1ccccc1N1CCOCC1)c1ccc(Cl)cc1	·	8%	7%	-8%	?	3%
CSc1nc2ccccc2nc1N(C)S(=O)(=O)c1ccc(C)cc1	-66*	-27%	-1%	1%	-4%	-9%
Cc1ccc(C)c(-c2cc(C(=O)N/N=C/c3cccnc3)c3ccccc3n2)c1	?	-5%	-2%	0%	?	4.7µM*
COc1cc(SC)ccc1C(=O)Nc1ccon1	-107*	?	-2%	4%	109%	?
OCCCc1cn(-c2ccccc2)c2ccccc12	10	10µM*	0%	9%	12%	?
Cc1ccc(C)c(NC(=O)Cn2cnc3c(oc4ccccc43)c2=O)c1	34	-3%	1%	-3%	10µM*	?
O=C1/C(=C/c2ccccc2)SC(=S)N1CCCC(=O)N1CCCCC1CCO (centres undefined)	-101*	?	0%	-13%	?	7.4µM*
SMILES	HCMV inh	HCV inhibitor	SARS PLpro yeast	Sm TGR inh	Pf growth 48h	Pf growth 96h
CCCc1cc(=O)oc2c(C)c(OCC(=O)Nc3ccc(CN4CCOCC4)cc3)ccc12	-26	?	0%	-12%	?	4.1µM*
COc1cccc(NC(=O)COC(=O)c2ccc3c(c2)OCCO3)c1	-1	·	·	·	·	·
c1ccc(-c2ccc(-c3cnc4n3CCCCC4)cc2)cc1	-20	?	11%	-1%	?	·
N#C/C(=C\c1ccc(O)c(O)c1)C(=O)Nc1ccccc1	?	?	·	-7%	?	?
CN(C(=O)c1ccccc1C(=O)OCC(=O)c1ccc(Br)cc1)c1ccccc1	-19	-24%	-4%	-13%	?	12µM*
COC(=O)c1ccc(Cl)c(NC(=O)NC23CC4CC(CC(C4)C2)C3)c1	-29	?	15%	1%	·	0.66µM*
Cc1ccc2c(c1)nnn2C1CCN(CC(=O)Nc2ccccc2N2CCOCC2)CC1	·	?	1%	1%	2.1µM*	37%
CCCc1cc(=O)oc2cc(C)cc(OC(C)C(=O)NCCN3CCOCC3)c12 (centres undefined)	-4	-11%	1%	-20%	10µM*	9.3µM*
CCOC(=O)c1nc2cc3n(c(C)c-2c1C)C(C)C(C)=C3C (centres undefined)	-6	?	1%	-1%	7.4µM*	2.3µM*
CN1C(=O)N(C)C2(c3ccccc3)Nn3c(s/c(=C/c4ccco4)c3=O)=NC12c1ccccc1 (centres undefined)	45	-9%	0%	?	12µM*	128%
Cc1ccc(NC(=O)C2CCN(S(=O)(=O)c3cccs3)CC2)cc1C	·	?	5%	11%	·	?
COc1cc(NC(=O)C(Cc2ccccc2)NS(=O)(=O)c2cccc3nsnc23)cc(OC)c1 (centres undefined)	?	·	·	0%	·	·
CCCCNc1c(-c2ccc(SC(C)CC)cc2)nc2ccccn12 (centres undefined)	3	22µM*	-2%	-4%	-71%	-86%
